According to ChEMBL document CHEMBL2218924, “A broad activity screen in support of a chemogenomic map for kinase signalling research and drug discovery” (Biochem J, 2013):

How the values were obtained:
[1] = target: T1, Testis-specific serine/threonine-protein kinase 1 (Homo sapiens) (UniProt Q9BXA7); conditions: at 1 µM
T1 sequence (whole entry): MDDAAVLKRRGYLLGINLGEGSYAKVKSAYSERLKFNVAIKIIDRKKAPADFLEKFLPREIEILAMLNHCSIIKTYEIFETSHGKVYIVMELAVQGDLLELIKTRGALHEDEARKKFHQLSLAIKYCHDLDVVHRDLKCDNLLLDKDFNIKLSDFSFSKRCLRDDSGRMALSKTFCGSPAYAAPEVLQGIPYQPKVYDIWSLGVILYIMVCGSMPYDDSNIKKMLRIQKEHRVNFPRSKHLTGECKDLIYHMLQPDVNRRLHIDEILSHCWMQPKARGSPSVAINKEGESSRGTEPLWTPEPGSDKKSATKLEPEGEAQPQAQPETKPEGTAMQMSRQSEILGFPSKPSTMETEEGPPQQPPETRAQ

[2] = target: T1, Testis-specific serine/threonine-protein kinase 1 (Homo sapiens); conditions: at 10 µM
[3] = target: T2, Testis-specific serine/threonine-protein kinase 2 (Homo sapiens) (UniProt Q96PF2); conditions: at 10 µM
T2 sequence (whole entry): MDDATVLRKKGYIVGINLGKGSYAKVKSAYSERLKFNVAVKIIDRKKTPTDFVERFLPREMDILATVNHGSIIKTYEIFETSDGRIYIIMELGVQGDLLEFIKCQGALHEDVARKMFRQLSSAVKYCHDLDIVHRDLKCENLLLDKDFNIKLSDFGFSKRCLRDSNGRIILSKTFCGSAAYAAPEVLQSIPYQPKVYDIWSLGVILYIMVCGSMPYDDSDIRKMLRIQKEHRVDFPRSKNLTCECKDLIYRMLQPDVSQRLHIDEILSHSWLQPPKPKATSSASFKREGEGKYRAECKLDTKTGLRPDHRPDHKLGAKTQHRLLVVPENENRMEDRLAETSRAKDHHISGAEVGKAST

[4] = target: T3, Tyrosine-protein kinase Tec (Homo sapiens) (UniProt P42680); conditions: at 1 µM
T3 sequence (whole entry): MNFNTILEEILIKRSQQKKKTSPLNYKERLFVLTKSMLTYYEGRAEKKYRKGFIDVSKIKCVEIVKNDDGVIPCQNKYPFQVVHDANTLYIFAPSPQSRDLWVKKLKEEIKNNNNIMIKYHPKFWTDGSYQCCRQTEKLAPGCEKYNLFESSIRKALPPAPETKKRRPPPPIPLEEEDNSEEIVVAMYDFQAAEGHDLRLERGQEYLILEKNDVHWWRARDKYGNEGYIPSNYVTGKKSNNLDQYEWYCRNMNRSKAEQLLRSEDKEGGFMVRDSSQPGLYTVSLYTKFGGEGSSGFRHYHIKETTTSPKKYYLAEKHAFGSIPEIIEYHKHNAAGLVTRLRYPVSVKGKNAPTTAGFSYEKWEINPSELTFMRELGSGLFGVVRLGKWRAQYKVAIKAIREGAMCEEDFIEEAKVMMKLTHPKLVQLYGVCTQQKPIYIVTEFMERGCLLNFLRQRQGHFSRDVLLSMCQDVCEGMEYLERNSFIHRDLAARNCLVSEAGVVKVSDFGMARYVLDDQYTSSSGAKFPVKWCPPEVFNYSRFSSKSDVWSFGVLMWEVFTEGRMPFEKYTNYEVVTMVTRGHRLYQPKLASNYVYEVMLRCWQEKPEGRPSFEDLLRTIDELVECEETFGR

[5] = target: T3, Tyrosine-protein kinase Tec (Homo sapiens); conditions: at 10 µM
[6] = target: BDNF/NT-3 growth factors receptor (Homo sapiens) (UniProt Q16620); conditions: at 10 µM
[7] = target: Serine/threonine-protein kinase VRK2 (Homo sapiens) (UniProt Q86Y07); conditions: at 1 µM
[8] = target: Serine/threonine-protein kinase VRK2 (Homo sapiens) (UniProt Q86Y07); conditions: at 10 µM
[9] = target: Serine/threonine-protein kinase WNK2 (Homo sapiens) (UniProt Q9Y3S1); conditions: at 1 µM;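 note: residual WNK2 kinase activity expressed as percent of uninhibited control, assayed in MOPS buffer at pH 7.0 containing EDTA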
[10] = target: Angiopoietin-1 receptor (Homo sapiens) (UniProt Q02763); conditions: at 1 µM
[11] = target: Angiopoietin-1 receptor (Homo sapiens) (UniProt Q02763); conditions: at 10 µM
[12] = target: High affinity nerve growth factor receptor (Homo sapiens) (UniProt P04629); conditions: at 1 µM
[13] = target: High affinity nerve growth factor receptor (Homo sapiens) (UniProt P04629); conditions: at 10 µM
[14] = target: BDNF/NT-3 growth factors receptor (Homo sapiens) (UniProt Q16620); conditions: at 1 µM
[15] = target: T4, Tyrosine-protein kinase TXK (Homo sapiens) (UniProt P42681); conditions: at 1 µM
T4 sequence (whole entry): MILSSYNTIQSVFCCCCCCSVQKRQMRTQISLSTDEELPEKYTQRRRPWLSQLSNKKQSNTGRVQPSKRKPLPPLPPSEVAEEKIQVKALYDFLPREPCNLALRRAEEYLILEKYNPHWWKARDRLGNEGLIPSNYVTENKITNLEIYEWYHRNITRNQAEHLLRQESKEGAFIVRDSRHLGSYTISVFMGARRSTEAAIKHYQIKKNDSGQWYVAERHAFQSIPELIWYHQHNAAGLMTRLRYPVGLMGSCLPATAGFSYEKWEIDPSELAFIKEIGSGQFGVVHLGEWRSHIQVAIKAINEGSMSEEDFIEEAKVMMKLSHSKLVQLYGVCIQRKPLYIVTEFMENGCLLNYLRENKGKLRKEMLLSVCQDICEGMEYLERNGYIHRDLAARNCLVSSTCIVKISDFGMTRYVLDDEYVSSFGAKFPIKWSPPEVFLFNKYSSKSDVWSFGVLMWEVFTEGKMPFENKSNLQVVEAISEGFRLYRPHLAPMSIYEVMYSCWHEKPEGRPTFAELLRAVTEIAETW

[16] = target: T4, Tyrosine-protein kinase TXK (Homo sapiens); conditions: at 10 µM
[17] = target: T5, Serine/threonine-protein kinase ULK3 (Homo sapiens) (UniProt Q6PHR2); conditions: at 1 µM
T5 sequence (whole entry): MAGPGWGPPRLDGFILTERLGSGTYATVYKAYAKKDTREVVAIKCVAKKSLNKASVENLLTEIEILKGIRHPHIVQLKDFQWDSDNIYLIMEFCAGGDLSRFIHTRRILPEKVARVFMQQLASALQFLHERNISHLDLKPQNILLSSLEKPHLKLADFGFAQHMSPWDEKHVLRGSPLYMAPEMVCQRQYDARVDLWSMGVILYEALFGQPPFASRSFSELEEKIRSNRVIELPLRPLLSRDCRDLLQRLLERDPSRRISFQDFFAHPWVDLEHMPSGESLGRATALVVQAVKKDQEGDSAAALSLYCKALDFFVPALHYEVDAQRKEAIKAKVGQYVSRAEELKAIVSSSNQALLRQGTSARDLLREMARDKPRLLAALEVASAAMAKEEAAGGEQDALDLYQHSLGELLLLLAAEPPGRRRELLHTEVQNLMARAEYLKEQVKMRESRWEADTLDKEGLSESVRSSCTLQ

[18] = target: T5, Serine/threonine-protein kinase ULK3 (Homo sapiens); conditions: at 10 µM
[19] = target: T6, Serine/threonine-protein kinase ULK2 (Homo sapiens) (UniProt Q8IYT8); conditions: at 1 µM
T6 sequence (whole entry): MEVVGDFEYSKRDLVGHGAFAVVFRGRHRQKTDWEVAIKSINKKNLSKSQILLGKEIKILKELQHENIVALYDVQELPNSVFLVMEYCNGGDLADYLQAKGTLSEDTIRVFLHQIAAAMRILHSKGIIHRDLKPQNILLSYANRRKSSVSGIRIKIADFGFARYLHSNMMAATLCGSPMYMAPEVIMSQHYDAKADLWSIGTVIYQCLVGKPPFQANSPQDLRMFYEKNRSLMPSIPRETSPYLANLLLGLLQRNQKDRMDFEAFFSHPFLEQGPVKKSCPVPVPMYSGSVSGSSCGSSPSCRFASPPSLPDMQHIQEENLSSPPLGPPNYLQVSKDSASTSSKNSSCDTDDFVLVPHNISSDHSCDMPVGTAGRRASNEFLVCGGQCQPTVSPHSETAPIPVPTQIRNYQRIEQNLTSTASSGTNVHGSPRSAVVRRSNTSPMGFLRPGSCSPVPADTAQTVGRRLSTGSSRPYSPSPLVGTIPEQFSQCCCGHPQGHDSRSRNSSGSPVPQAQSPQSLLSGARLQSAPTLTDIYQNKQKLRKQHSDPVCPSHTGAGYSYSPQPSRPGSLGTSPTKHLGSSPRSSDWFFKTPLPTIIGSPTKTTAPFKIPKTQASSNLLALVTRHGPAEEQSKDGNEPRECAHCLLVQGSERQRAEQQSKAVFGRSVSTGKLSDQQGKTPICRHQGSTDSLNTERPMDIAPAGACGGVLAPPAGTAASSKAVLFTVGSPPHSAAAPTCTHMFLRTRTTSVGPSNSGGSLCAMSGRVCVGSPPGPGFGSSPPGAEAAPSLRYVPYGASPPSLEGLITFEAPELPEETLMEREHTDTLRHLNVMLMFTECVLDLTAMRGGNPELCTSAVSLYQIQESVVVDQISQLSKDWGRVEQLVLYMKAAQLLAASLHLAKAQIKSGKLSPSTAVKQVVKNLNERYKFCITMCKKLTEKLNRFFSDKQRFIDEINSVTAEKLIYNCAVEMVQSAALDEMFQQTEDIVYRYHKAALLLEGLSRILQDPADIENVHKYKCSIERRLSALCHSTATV

[20] = target: T6, Serine/threonine-protein kinase ULK2 (Homo sapiens); conditions: at 10 µM

Sequence of High affinity nerve growth factor receptor (Homo sapiens) (P04629 33-796 limits assumed): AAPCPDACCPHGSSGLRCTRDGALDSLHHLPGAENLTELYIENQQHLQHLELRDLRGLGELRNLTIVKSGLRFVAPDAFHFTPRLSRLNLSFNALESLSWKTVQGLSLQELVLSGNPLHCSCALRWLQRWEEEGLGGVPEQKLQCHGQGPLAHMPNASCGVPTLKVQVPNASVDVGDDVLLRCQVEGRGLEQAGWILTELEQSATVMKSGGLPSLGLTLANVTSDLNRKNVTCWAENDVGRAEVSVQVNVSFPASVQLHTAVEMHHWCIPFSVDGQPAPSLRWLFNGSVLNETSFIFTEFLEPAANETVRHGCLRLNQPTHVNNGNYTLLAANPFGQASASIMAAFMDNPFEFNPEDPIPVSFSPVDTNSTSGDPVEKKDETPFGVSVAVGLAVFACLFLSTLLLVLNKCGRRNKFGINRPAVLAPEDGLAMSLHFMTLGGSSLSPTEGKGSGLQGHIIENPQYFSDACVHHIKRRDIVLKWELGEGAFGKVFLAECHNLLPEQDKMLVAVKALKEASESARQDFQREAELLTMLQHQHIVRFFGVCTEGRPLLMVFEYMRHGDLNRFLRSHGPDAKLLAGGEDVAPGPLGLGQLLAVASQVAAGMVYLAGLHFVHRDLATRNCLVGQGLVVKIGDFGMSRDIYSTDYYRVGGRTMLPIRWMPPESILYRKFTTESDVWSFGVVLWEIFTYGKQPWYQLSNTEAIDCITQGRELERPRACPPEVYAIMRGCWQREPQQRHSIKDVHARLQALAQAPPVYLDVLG
Sequence of Serine/threonine-protein kinase WNK2 (Homo sapiens) (Q9Y3S1 whole entry): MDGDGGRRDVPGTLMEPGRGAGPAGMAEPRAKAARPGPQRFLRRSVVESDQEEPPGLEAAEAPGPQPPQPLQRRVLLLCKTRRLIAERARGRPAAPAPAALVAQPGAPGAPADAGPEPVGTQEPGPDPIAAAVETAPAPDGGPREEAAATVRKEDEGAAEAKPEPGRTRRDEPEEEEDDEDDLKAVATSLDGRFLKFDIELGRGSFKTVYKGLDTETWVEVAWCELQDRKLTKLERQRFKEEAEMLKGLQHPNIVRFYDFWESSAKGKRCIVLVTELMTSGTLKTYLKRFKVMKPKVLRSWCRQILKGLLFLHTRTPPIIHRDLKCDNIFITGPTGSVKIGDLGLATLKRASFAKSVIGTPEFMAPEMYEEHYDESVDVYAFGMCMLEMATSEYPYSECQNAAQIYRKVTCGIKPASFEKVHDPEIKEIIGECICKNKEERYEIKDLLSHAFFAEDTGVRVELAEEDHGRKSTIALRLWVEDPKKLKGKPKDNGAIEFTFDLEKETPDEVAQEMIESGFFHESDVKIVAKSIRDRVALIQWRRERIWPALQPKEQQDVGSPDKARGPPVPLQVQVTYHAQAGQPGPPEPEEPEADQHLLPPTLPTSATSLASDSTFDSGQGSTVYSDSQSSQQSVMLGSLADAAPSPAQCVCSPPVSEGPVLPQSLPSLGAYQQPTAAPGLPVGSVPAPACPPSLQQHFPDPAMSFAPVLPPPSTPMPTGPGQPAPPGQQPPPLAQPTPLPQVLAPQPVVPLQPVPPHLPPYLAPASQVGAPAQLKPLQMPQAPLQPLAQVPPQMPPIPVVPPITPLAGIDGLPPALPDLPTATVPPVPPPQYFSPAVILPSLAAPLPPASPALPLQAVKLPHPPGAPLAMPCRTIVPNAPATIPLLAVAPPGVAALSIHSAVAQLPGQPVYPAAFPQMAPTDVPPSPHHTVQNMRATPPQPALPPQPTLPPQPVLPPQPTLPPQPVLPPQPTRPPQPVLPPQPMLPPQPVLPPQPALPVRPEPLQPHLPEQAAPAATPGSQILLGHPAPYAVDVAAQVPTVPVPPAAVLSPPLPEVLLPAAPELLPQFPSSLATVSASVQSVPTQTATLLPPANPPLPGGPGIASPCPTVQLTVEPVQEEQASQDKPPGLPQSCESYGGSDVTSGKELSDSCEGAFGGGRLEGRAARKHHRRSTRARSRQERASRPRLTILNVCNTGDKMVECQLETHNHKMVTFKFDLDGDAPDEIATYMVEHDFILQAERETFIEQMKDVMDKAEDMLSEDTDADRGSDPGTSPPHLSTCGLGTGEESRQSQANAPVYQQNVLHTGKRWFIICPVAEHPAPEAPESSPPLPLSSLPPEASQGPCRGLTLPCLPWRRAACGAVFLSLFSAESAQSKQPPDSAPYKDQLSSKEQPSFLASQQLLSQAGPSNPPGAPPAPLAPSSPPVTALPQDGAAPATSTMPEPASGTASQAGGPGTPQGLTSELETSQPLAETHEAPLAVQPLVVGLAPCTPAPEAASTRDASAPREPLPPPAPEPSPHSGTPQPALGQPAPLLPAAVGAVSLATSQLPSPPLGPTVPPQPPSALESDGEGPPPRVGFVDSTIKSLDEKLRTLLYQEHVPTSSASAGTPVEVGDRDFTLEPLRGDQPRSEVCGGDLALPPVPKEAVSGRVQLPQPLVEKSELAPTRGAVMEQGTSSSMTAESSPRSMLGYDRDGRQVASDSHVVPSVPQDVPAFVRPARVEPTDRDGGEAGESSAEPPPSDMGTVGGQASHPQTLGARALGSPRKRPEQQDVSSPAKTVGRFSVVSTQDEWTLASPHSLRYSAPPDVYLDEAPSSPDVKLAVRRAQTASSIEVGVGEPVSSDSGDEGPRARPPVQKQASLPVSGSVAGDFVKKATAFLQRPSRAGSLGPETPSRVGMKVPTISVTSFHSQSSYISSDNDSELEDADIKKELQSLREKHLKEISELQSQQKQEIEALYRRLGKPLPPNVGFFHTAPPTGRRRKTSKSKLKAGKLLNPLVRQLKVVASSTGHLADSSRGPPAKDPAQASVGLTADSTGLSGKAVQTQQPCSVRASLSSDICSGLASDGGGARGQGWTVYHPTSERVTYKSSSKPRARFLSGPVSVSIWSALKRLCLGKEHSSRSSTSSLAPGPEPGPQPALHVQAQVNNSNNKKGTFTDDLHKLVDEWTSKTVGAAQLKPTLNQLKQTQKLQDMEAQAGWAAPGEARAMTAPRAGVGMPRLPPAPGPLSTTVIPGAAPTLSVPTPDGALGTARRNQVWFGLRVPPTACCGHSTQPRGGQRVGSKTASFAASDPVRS
Sequence of Serine/threonine-protein kinase VRK2 (Homo sapiens) (Q86Y07 whole entry): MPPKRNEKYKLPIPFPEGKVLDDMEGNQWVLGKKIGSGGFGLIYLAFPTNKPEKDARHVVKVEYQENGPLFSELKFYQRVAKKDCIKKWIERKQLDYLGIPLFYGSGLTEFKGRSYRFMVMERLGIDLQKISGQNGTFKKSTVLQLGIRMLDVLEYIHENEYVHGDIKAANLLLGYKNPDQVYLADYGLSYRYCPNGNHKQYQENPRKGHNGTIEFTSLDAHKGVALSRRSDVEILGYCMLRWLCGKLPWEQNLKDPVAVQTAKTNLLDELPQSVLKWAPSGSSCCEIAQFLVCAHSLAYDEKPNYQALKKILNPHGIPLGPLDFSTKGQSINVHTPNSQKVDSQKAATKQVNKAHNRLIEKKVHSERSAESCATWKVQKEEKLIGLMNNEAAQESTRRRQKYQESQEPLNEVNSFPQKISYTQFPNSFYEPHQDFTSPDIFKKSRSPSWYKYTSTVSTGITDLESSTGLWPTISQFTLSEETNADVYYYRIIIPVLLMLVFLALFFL
Sequence of Angiopoietin-1 receptor (Homo sapiens) (Q02763 whole entry): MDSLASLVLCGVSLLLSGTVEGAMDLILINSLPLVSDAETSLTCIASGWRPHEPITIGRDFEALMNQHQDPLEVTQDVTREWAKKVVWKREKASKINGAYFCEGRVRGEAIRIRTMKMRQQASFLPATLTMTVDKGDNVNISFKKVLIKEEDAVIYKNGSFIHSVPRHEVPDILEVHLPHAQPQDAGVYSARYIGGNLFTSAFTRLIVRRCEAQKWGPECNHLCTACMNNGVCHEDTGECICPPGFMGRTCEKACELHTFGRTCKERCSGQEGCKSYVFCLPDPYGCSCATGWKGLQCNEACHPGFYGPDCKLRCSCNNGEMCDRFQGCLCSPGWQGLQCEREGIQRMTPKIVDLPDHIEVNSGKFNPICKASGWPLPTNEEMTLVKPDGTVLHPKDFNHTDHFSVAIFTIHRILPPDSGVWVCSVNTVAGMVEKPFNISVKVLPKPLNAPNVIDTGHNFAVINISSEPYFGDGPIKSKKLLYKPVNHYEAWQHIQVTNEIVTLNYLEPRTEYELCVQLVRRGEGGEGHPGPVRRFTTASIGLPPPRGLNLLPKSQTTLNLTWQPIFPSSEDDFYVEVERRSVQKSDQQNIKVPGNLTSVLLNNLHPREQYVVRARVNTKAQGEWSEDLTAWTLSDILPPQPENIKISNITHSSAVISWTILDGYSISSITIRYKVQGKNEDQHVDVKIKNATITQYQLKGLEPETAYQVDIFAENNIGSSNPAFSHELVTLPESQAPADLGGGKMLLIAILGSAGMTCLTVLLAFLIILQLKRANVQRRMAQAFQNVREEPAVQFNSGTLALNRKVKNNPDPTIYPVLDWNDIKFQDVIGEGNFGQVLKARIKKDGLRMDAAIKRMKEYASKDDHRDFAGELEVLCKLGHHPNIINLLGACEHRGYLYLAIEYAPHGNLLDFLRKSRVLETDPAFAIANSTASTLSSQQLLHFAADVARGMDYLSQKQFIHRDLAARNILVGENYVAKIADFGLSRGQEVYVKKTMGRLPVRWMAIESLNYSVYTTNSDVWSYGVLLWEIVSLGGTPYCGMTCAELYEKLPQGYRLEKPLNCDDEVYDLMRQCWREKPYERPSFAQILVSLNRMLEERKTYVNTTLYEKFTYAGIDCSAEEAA

Row | Compound | residual activity [1] [%] | residual activity [2] [%] | residual activity [3] [%] | residual activity [4] [%] | residual activity [5] [%] | residual activity [6] [%] | residual activity [7] | residual activity [8] [%] | residual activity [9] | residual activity [10] [%] | residual activity [11] [%] | residual activity [12] [%] | residual activity [13] [%] | residual activity [14] [%] | residual activity [15] [%] | residual activity [16] [%] | residual activity [17] [%] | residual activity [18] [%] | residual activity [19] [%] | residual activity [20] [%]
1 | O=C1Cc2c([nH]c3ccc(Br)cc23)-c2ccccc2N1 | 87 | 49 | 76 | 92 | 55 | 66 | 99% (inactive) | 90 | 93% (inactive) |  |  |  |  |  |  |  |  |  |  | 
2 | O=C1Nc2ccc(Cl)cc2/C1=C/c1cc(Cl)c(O)c(Cl)c1 | 95 | 78 | 57 | 89 | 70 | 3 | 110% (inactive) | 92 |  | 75 | 51 | -1 | 2 | 38 | 93 | 80 | 89 | 47 |  | 
3 | CC(C)(C)n1nc(Cc2cccc3ccccc23)c2c(N)ncnc21 | 96 | 90 |  | 53 | 10 | 24 | 92% (inactive) | 68 | 98% (inactive) | 71 | 28 | 80 | 17 | 45 | 43 | 7 | 109 | 90 | 106 | 95
4 | CCOC(=O)c1c(C)[nH]c(/C=C2\C(=O)Nc3ccccc32)c1C | 93 | 83 | 97 | 88 | 92 | 45 |  |  |  |  |  | 13 | 32 | 73 | 97 | 91 | 76 | 70 |  | 
5 | Nc1n[nH]c2nc3ccccc3nc12 | 85 | 87 | 71 | 81 | 86 | 85 | 99% (inactive) | 86 |  |  |  | 86 | 67 | 84 | 87 | 76 | 87 | 84 |  | 92
6 | CCCCc1c(-c2ccc(OC)cc2)[nH]c2nccnc12 | 63 | 81 |  | 51 | 11 | 76 | 105% (inactive) | 100 | 105% (inactive) | 105 | 82 | 61 | 57 | 70 | 53 | 55 | 68 | 69 |  | 
7 | O=C(O)/C=C/c1cc(Br)c(Br)c(Br)c1Br | 81 | 99 | 102 | 94 | 96 | 83 | 109% (inactive) | 105 |  | 99 | 89 |  |  | 109 | 94 | 95 | 98 | 93 | 109 | 107
8 | O=c1cc(N2CCNCC2)oc2c(-c3ccccc3)cccc12 | 101 | 93 | 82 |  | 80 |  | 95% (inactive) | 90 |  | 69 | 78 |  |  |  |  | 98 | 101 | 92 | 100 | 95
9 | CC(C)[C@H](CO)Nc1nc(Nc2cc(N)cc(Cl)c2)c2ncn(C(C)C)c2n1 | 86 | 66 | 90 | 61 | 13 |  |  |  | 87% (inactive) | 100 | 52 | 5 | 0 |  | 63 | 17 | 41 | 8 |  | 
10 | O=C1C(Cl)=C(N2C(=O)CCC2=O)C(=O)c2ccccc21 | 101 | 79 | 80 | 90 | 79 | 93 | 93% (inactive) | 98 | 89% (inactive) |  | 71 | 89 | 68 | 85 | 76 | 87 | 87 | 97 |  | 
11 | NC(=O)Nc1sc(-c2ccc(F)cc2)cc1C(N)=O | 62 | 27 | 54 |  |  | 2 | 95% (inactive) | 52 |  | 82 | 21 |  |  | 27 |  |  | 69 | 24 | 86 | 36
12 | O=C(NC(NC(=S)Nc1ccc(F)c([N+](=O)[O-])c1)C(Cl)(Cl)Cl)C(c1ccccc1)c1ccccc1 (stereo not drawn) | 87 | 103 | 101 | 102 | 62 | 89 |  | 95 |  |  | 82 | 87 | 52 | 91 | 82 | 76 | 97 | 98 | 96 | 
13 | CCN(CC)CCNC(=O)c1c(C)[nH]c(/C=C2\C(=O)Nc3ccc(Cl)cc32)c1C | 8 | 0 | 26 | 78 | 29 | -12 |  |  |  | 56 | 19 | -1 | 0 | 40 | 70 | 21 | 17 | 2 | 23 | 2
